A selection: hits, their analogues and other compounds. The true share with any hit is near 4.3%.
SW480 rerep: DNA re-replication induction in SW480 cells; Potency, µM (doses to about 46.1 µM), actives largely listed as activators; AID 624297; SW480 DNA re-replication, Hoechst DNA content imaging, 48 h; 340,000 tested, 1.8% active; note: nearly all actives have a fitted effect of over 55% in size
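Cells (250 per well) received 23 nL compound or DMSO by pin tool and were kept 48 hr at 37 C, 5% CO2. Nuclei were then stained with Hoechst for 40 min and scanned for DNA content.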
MCF10A rerep: DNA re-replication induction in MCF 10a cells; MCF 10A DNA re-replication, Hoechst nuclear intensity, 48 h; Potency, µM (doses to about 46.1 µM), actives largely listed as activators; 350,000 tested, 2.9% active; AID 624296; note: nearly all actives have a fitted effect of over 50% in size
uPA surface inh: cell surface uPA generation inhibition; Potency, µM (series often up to 38.3 µM), usual class: inhibitors; cell surface uPA generation assay, qHTS; AID 540303; 330,000 tested, 0.31% active; active = well fitted inhibition curve with a large enough effect; inconclusive = small, poorly fitted or top-dose-only effect; inactive = no such curve, though single readings can be large or run the other way; tested in mouse RAW 264.7 cells; note: nearly all actives have a fitted effect of over 55% in size
Giardia killer: kills Giardia lamblia; Giardia lamblia trophozoite viability; activity change, % at 7.66 µM, hits read low; 340,000 tested, 0.15% active; AID 540267; in the data active = activity change below about -80%; inconclusive = between about -30% and that limit;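 note: parasites exposed to compound for two days anaerobically before the ATP read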
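Media and compound were dispensed first, then trophozoites at 100 cells/well; plates sat 48 hrs at 37 deg C without oxygen before ATP luminescence reagent was added and read after 15-30 min at room temperature.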
Large screens that a line does not name were inactive. Unless noted, calls come from the whole dose curve; as a rule, active = well fitted activation curve with a large enough effect; inconclusive = small, poorly fitted or top-dose-only effect; inactive = no such curve, though single readings can be large or run the other way.

CC(=N\NC(=O)c1ccc([N+](=O)[O-])cc1)/C(=N/O)C(=O)Nc1ccccc1	SW480 rerep inconclusive
COc1ccc(-c2cc(C(=O)N3CCN(c4ccccn4)CC3)c3ccccc3n2)cc1	SW480 rerep 21µM, MCF10A rerep inconclusive, Giardia killer inconclusive (no result: uPA surface inh)
CC(C)(C)c1cc[n+](C2=C([O-])c3ccccc3C(=O)/C2=N\S(=O)(=O)c2cccs2)cc1	SW480 rerep inconclusive, MCF10A rerep inconclusive
CC(=O)C1=C(C)OC(N)=C(C#N)C1c1cc([N+](=O)[O-])ccc1Cl (stereo unspecified)	SW480 rerep 3.26µM, MCF10A rerep inconclusive
CN(C)c1ccc(C2CNC(c3ccc(Cl)c([N+](=O)[O-])c3)c3[nH]c4ccccc4c32)cc1 (stereo unspecified)	SW480 rerep 15µM, MCF10A rerep 4.1µM, uPA surface inh inconclusive
CN1C[C@@H]2C(c3ccccc3)C3(c4ccc(C#N)cc4)CC2(C3)[C@H]1c1ccccc1 (stereo partly specified)	MCF10A rerep 5.2µM, Giardia killer inconclusive
CC(C)(C)c1ccc(CSc2nnc(-c3ccccn3)n2Cc2ccco2)cc1	SW480 rerep inconclusive, MCF10A rerep 16µM
C=CCN1CCCC1CNC(=O)c1cc(S(N)(=O)=O)cc(OC)c1OC (stereo unspecified)	none (no result: uPA surface inh, Giardia killer)
Cc1onc(-c2c(F)cccc2Cl)c1C(=O)OCC(=O)c1c[nH]c2ccccc12	none
C/C(=N\NC(=O)c1ccc(N/N=C(\C)c2ccc(O)cc2)cc1)c1ccc(O)cc1	MCF10A rerep 21µM, uPA surface inh inconclusive
Cn1cc(S(=O)(=O)NC[C@H]2O[C@@H](n3ccc(=O)[nH]c3=O)[C@H](O)[C@@H]2O)cn1	none
CC1(C(=O)N2CCC(CC3CC(c4cccc(Br)c4)=NO3)(C(=O)NCC3CCCCC3)CC2)CC1 (stereo unspecified)	none
COc1cc(OC)c(C(=O)C=Cc2ccc(OC)c(OC)c2)c(OC)c1	SW480 rerep 18.4µM
OC(CNCc1ccccc1)c1ccccc1 (stereo unspecified)	none
COc1ccc(NC(=S)NCCCc2ccccc2)cc1	SW480 rerep 18µM
CCCCCCC(O)C/C=C/CCCCCCCC(=O)O (stereo unspecified)	MCF10A rerep inconclusive (no result: uPA surface inh, Giardia killer)
COc1ccccc1/C=C/C(=O)c1ccccc1	SW480 rerep inconclusive, MCF10A rerep 25.9µM
CN(C)c1ncc(C2=C(Cl)C(=O)C(N3CCCC3)=C(Cl)C2=O)s1	SW480 rerep 9.2µM, MCF10A rerep inconclusive (no result: uPA surface inh)
C=CCn1c(COc2ccc(F)cc2)nnc1SCC(=O)NC1CCS(=O)(=O)C1 (stereo unspecified)	none
COc1ccc(CNC(=O)C(C#N)c2nc3ccccc3nc2N2CCN(C)CC2)cc1 (stereo unspecified)	none
Cc1ccc(NC(=O)COC(=O)CNC(=O)c2ccco2)cc1	none
O=C(COC(=O)c1ccc2ncsc2c1)NCc1ccccc1Cl	none
NCCCN(Cc1ccc(Cl)c(Cl)c1)c1ccccn1	none (no result: SW480 rerep, MCF10A rerep, uPA surface inh)
CCOC(=O)c1ccc(CSC(=N)N)o1	SW480 rerep 20.6µM, MCF10A rerep inconclusive
CCOC(=O)c1c2ccc(OCC(=O)NN)cc2n2ccccc12	MCF10A rerep 16µM
CC1CCN(c2nc(Cl)nc(Nc3ccc([N+](=O)[O-])cc3)n2)CC1	MCF10A rerep 5.2µM
Oc1ccccc1-c1nc(NCc2ccco2)c2ccccc2n1	MCF10A rerep inconclusive
C=CCN(C(C(=O)OC)C(C)C)S(=O)(=O)CCNCc1ccccc1 (stereo unspecified)	SW480 rerep inconclusive
COc1ccc2c(c1)-c1nc(/N=C/c3ccc(O)c(OC)c3)sc1CC2	none (no result: SW480 rerep)
CN(CCC#N)c1ccc(/C=C(\C#N)c2ccccn2)cc1	MCF10A rerep inconclusive, uPA surface inh 2.51µM, Giardia killer inconclusive
O=C1c2cccc3c(N4CCCCC4)ccc(c23)C(=O)N1c1ccccc1O	SW480 rerep 18µM, MCF10A rerep 5.8µM
COc1ccc(OC)c(S(=O)(=O)N2CCN(c3ccccc3)CC2)c1	MCF10A rerep inconclusive
O=C(COC(=O)CNC(=O)C1CCCCC1)NC1CC1	none (no result: SW480 rerep, MCF10A rerep, uPA surface inh)
COc1ccc(Nc2nc(-c3sc(C)nc3C)cs2)c(OC)c1	SW480 rerep 20.6µM, MCF10A rerep inconclusive, uPA surface inh 4.47µM
CN(C)S(=O)(=O)N1CCc2ccc(NC(=O)c3ccc(C(F)(F)F)cc3)cc2C1	uPA surface inh inconclusive
O=S(=O)(c1ccc(Cl)cc1)N1CCN(c2nc(-c3ccc(F)cc3)nc3cc(Cl)ccc23)CC1	none (no result: SW480 rerep, MCF10A rerep, uPA surface inh)
CC1CCN(S(=O)(=O)c2ccc(NC(=O)CN3CCCC3)cc2)CC1	MCF10A rerep 9.2µM
Cc1cc(=O)[nH]c(N/N=C/c2ccccn2)n1	SW480 rerep 4.11µM, MCF10A rerep inconclusive
COc1cc2c(cc1OC)C(c1ccccc1C)CC(=O)N2 (stereo unspecified)	none
CCc1c(C)sc(NC(=O)c2cccs2)c1C(=O)OC(C)C	MCF10A rerep 10µM
Cc1ccc(Nc2nc(-c3sc(C)nc3C)cs2)cc1	SW480 rerep 2.06µM, MCF10A rerep inconclusive, uPA surface inh inconclusive
Cn1cccc1/C=C1\CC(C(C)(C)C)C/C(=C\c2cccn2C)C1=O (stereo unspecified)	SW480 rerep inconclusive, MCF10A rerep 3.7µM
COc1ccc(C(=O)N/N=C(\Cc2ncc[nH]2)c2ccccc2)cc1	SW480 rerep 9.2µM, MCF10A rerep inconclusive
NC(=S)N/N=C/c1c(O)c(Br)cc2oc3c(c12)CCCC3	SW480 rerep 18µM, MCF10A rerep inconclusive
C/C(=N\NC(=O)c1nnn(-c2nonc2N)c1-c1ccc2c(c1)OCO2)c1ccccc1	SW480 rerep inconclusive, MCF10A rerep inconclusive
COc1ccc(-c2ccc3c(c2)S(=O)(=O)c2cccc(C(=O)N4CCN(C5CCCCC5)CC4)c2C3=O)cc1OC	SW480 rerep 20.6µM, MCF10A rerep 20.6µM, uPA surface inh 3.16µM, Giardia killer inconclusive
Nc1nc(-c2ccccc2)cn1N	none
COCCNC(=O)c1c(N)n(CCC2=CCCCC2)c2nc3ccccc3nc12	SW480 rerep 20.6µM, MCF10A rerep 14.6µM
C=C1C(=O)OC2C=C(CO)C3OC3C3OC3(C)CC(OC(=O)/C(=C/C)COC(C)=O)C12 (stereo unspecified)	SW480 rerep 0.82µM, MCF10A rerep 2.1µM
COc1cc2ncnc(Nc3ccc(F)c(Cl)c3)c2cc1OCCCN1CCOCC1	MCF10A rerep 29.9µM (no result: uPA surface inh, Giardia killer)
CC1CCCN(CC(=O)Nc2ccc(S(=O)(=O)N3CCCCC3)cc2)C1 (stereo unspecified)	SW480 rerep inconclusive
CCc1nnc(NC(=O)c2ccc(S(=O)(=O)N3CCCc4ccccc43)cc2)o1	SW480 rerep 16µM, MCF10A rerep 9.2µM, uPA surface inh inconclusive
COc1ccc(-c2cccc(NC(=O)c3ccco3)c2)nn1	none
Cc1cc(C)c2c(=N)c3ccccc3n(CCCCCCCCn3c4ccccc4c(=N)c4c(C)cc(C)nc43)c2n1	SW480 rerep 23µM, MCF10A rerep inconclusive
CC(C)(C)c1ccc(Oc2ccc(NC(=O)c3ccco3)cn2)cc1	MCF10A rerep inconclusive, uPA surface inh 1.3µM
Nc1ccc(C(=O)Nc2cccc3ncccc23)cc1	none
COc1ccc(OC)c(C2=NOC(C(=O)NCc3ccco3)C2)c1 (stereo unspecified)	SW480 rerep inconclusive, MCF10A rerep 13µM
C(=C\c1nccc2c1[nH]c1ccccc12)/c1ccccc1	SW480 rerep 11.6µM, MCF10A rerep inconclusive, Giardia killer inconclusive
CCN(CC)c1ccc2cc(C=O)c(=O)oc2c1	SW480 rerep inconclusive, MCF10A rerep 11.6µM
c1ccc(-n2ncc3c(NCc4ccco4)ncnc32)cc1	SW480 rerep 21µM, MCF10A rerep 13µM

Assay outcomes as filed in PubChem BioAssay.
